Rows were chosen to be rich in hits. Some 2.4% of all compounds tested hit in one or more screens of this group.
TSG101-PTAP inh = blocks PTAP/TSG101 interaction to inhibit HIV-1 budding; Fluorescence polarization, FITC-PTAP peptide / Tsg101 binding; Potency, µM (top dose mostly 115 µM), without a hit: at the highest dose activity change, negative = inhibition, hits mostly inhibitors; 340,000 tested, under 10 active; active = well fitted inhibition curve with a large enough effect in the main read-out, with a control signal flat, not every such curve was filed as active; inconclusive = small, poorly fitted or top-dose-only effect, or effect the other way, or a change in a side signal; inactive = no such curve, though single readings can be large or run the other way; note: % of control where 0% means no effect
Target sequence (Q99816 whole entry, looked up): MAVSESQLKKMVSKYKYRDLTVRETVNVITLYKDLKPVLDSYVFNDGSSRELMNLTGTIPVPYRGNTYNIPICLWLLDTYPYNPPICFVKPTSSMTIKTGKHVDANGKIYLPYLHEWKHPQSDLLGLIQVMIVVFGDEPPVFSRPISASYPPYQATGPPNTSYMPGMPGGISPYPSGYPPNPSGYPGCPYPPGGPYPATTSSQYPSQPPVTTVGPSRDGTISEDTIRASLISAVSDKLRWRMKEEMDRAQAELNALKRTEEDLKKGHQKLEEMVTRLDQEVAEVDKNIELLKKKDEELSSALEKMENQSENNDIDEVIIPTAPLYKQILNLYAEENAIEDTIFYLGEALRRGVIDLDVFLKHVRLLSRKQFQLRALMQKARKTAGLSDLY
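Steps: Tsg101 binding domain dispensed (10 uM final), compounds pinned in DMSO, FITC-labeled PTAP-motif peptide added (50 nM final); after 20 min binding at room temperature, polarization measured.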
12-LOX inh = blocks human arachidonate 12S-lipoxygenase | AID 1671190 | 580,000 tested, 1.1% active | Potency, µM (doses to about 108 µM), without a hit: at the top dose activity change, negative = inhibition, usual class: inhibitors | purified 12hLO, xylenol orange hydroperoxide absorbance; active = well fitted curve in the direction sought with a large enough effect; inconclusive = small, poorly fitted or top-dose-only effect, or another doubt; inactive = no such curve, though single readings can be large; an effect the other way counts as inactive or inconclusive; note: % is set by controls: 0 for no effect and ±100 for the full control effect
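Hydroperoxide product was detected by ferrous iron/xylenol orange as the 573 to 405 nm absorbance ratio. Arachidonic acid at 40 uM (final) was turned over for 30 min at room temperature by 150 nM human 12hLO, pH 7.0 Hepes buffer, after 15 min compound preincubation.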
Rango-impB inh = inhibitors of Rango-importin beta complex formation; Q14974; Rango CFP/YFP FRET sensor + importin beta, 45 min; Potency, µM (highest dose often 92.2 µM), without a hit: at the highest dose inhibition of complex formation; 340,000 tested, 0.031% active; AID 540263;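 note: 0% = DMSO wells and 100% = buffer wells lacking importin beta; nearly all actives have a fitted effect of over 15% in size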
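FRET biosensor (snurportin 1 IBB flanked by EYFP and cerulean), 50 nM, with compound 5 min, then 0.125 microM importin beta in PBS, 1 mM DTT, 0.02% Tween-20, 0.1% BSA. CFP/YFP ratio read after 45 min at room temperature; pre-read flags interference.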
TDP1 inh = inhibitors of human tyrosyl-DNA phosphodiesterase TDP1; Q9NUW8; Potency, µM (series often up to 130 µM), inactives show at the top dose activity change, negative = inhibition, usual class: inhibitors; recombinant TDP1, AlphaScreen DNA substrate cleavage; 350,000 tested, 0.28% active; active = well fitted curve in the direction sought with a large enough effect; inconclusive = small, poorly fitted or top-dose-only effect, or another doubt; inactive = no such curve, though single readings can be large; an effect the other way counts as inactive or inconclusive; note: % is set by controls: 0 for no effect and ±100 for the full control effect; nearly all actives have a fitted effect of over 40% in size
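Recombinant human Tdp1 (E. coli-expressed, 1 nM final) preincubated with compounds 15 min at room temperature, then 5'-biotin/3'-phosphotyrosine-FITC DNA substrate (15 nM final) added for 5 min. AlphaScreen beads (10 ug/ml final) added 10 min; cleavage lowers signal.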
Rango release inh = inhibitors of RanGTP-induced Rango-importin beta complex dissociation | 340,000 tested, 0.071% active | Potency, µM (highest dose often 46.1 µM), inactives show at the highest dose activity change, negative = inhibition | Biochemical FRET Rango-importin beta, RanGTP-induced dissociation | AID 540253 | O95149+P62826; note: % of control where 0% means no effect; nearly all actives have a fitted effect of over 45% in size
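Two FRET readings bracket the reaction: one 5 min after compound meets Rango–importin beta, another 45 min after RanGTP-RCC1 (0.6 uM Ran, 0.2 uM RCC1, 2 mM GTP) is added. Only the second defines inhibition.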
ClpP mod = qHTS Assay for Activators of ClpP. purified B. subtilis ClpP, FRET peptide cleavage, 20 min. Potency, µM (series often up to 57.5 µM), for the others: at the highest dose activity change, negative = active. AID 651965, 2013. 340,000 tested, 1.9% active. ATP-dependent Clp protease proteolytic subunit (Bacillus subtilis (strain 168)), P80244; active = well fitted falling curve with a large enough effect; inconclusive = small, poorly fitted or top-dose-only effect; inactive = no such curve, though single readings can be large or run the other way; note: the source files actives as falling curves though it sought activators and does not explain the sign; nearly all actives have a fitted effect of over 65% in size
Target sequence (P80244 whole entry, looked up): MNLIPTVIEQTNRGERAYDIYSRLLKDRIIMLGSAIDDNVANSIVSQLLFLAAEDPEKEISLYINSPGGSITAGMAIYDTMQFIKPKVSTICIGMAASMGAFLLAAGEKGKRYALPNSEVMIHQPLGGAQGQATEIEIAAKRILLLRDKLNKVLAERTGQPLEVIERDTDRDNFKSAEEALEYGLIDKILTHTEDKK
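Purified B. subtilis ClpP, 10 microg/mL final in Tris/HCl pH8 with KCl, BSA, glycerol and Tween-20, cleaved an Abz/nitrotyrosine-quenched decapeptide. Fluorescence (ex 320, em 430) was read at 0 and 20 min at room temperature. Delta was normalized to 5.8 microM ADEP and DMSO/no-enzyme controls.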
* = called active by the depositor; ? = inconclusive; . = not tested or not shown; ! = not confirmed by another sample; [ ] = remark or other dose. Unless noted, calls come from the whole dose curve. Potency is the fitted concentration of half-maximal effect.

SMILES	TSG101-PTAP inh	12-LOX inh	Rango-impB inh	TDP1 inh	Rango release inh	ClpP mod
COc1ccc(/C=C/C(=O)NCc2cn(C)nc2C)cc1COc1ccc(Cl)cc1Br	-5.9%	0.0%	0.9%	0.0%	4.8%	14.1µM*
Nc1c(N(Cc2ccco2)C(=O)c2ccc(Br)cc2)c(=O)[nH]c(=O)n1Cc1ccccc1	-7.3%	28.2µM*	-4.9%	2.0%	-11.3%	-8.5%
COc1ccc(-c2cnc3c(NC=O)cc(-c4ccccc4OC)cn23)cc1OC	.	6.31µM*	.	.	.	?
CC(C)(Oc1nn(CC2CCOCC2)c2ccccc12)C(=O)Nc1cccnc1	.	29.1%[176 µM]	.	.	.	.
c1ccc(OCCN2CCC(c3nc4ccccc4s3)CC2)cc1	.	5.01µM*	.	.	.	.
S=c1[nH]nc(Nc2ccccc2Cl)s1	-1.4%	31.6µM*	1.4%	7.5%	0.8%	.
CCOC(=O)C1CCN(C(=O)CSc2nnc(-c3ccc(Cl)cc3)n2N)CC1	.	-21.7%	.	.	.	.
COCC(=O)NC[C@H]1O[C@@H](CO)[C@@H](O)[C@H]1N1CCN(c2cccc(C(F)(F)F)c2)CC1	.	5.7%	.	.	.	.
O=C(NC1CCN(c2cc(C(F)(F)F)ncn2)CC1)c1cccs1	.	28.1%	.	.	.	.
COc1cc(SC)ccc1C(=O)N[C@H]1CCN2C(=O)[C@H](CC3CCCCC3)NC(=O)[C@@H]2C1	.	6.4%	.	.	.	.
COc1ccc(C2=NN(c3nc4ccccc4s3)C(=O)/C2=C\N(C)C)cc1	-4.3%	22.4µM*	-4.9%	7.8%	-5.2%	-0.4%
COc1ccc(C(=O)NCC2Cn3cccc3C(=O)N2CC(C)C)cn1 (stereo unspecified)	.	13.1%	.	.	.	.
COc1cccc(C(=O)Nc2oc3ccccc3c(=O)c2-c2cccc(OC)c2)c1	.	-5.3%	.	.	.	.
COc1ccc(-c2cc(=S)ss2)cc1	.	17.8µM*!	.	.	.	.
Cc1ccccc1CNC(=O)c1cc2cccc3c2n1CC(C)S3 (stereo unspecified)	.	?	.	-2.8%	.	39.8µM*
CCN(CC)S(=O)(=O)c1cc(NC(=O)CCc2c(C)nc3ncnn3c2C)ccc1C	.	-1.4%	.	.	.	.
Nc1c(C(=O)Nc2ccc(C(=O)O)cc2)sc2nc3c(cc12)CCCC3	.	17.8µM*	.	.	.	-26.8%
O=C(OCc1nc2ccccc2o1)c1c(F)cccc1F	.	4.5%	.	.	.	.
Cc1ccsc1C(=O)N1CCC2(CC1)NC(=O)N(c1ccccc1)N2	.	7.08µM*	.	.	.	.
Cc1nn2c(c1-c1ccccc1C(C)C)N(Cc1ccc(F)cc1)CCC2	.	-1.8%[176 µM]	.	.	.	.
CCN(CCn1cccn1)C(=O)c1ccc2nc(-c3ccc(F)cc3)cn2c1	.	18.2%	.	.	.	.
O=C1[C@H]2CN(Cc3ccc(F)cc3Cl)C[C@H]2C(=O)N1CCN1CCc2ccccc2C1	.	13.3%	.	.	.	.
CCCNc1nc2ccccc2nc1C(=O)Nc1ccc(C)c(C)c1	.	18.5%	.	.	.	.
O=C(N/N=C/c1ccc2c(c1)OCO2)c1ccn(Cc2ccc(Cl)cc2)n1	-7.4%	-1.5%	?	4.4%	11.0%	28.2µM*
Nc1c(C(=O)Nc2ccc(S(=O)(=O)N3CCCC3)cc2)sc2nc3cc4c(cc3cc12)CCC4	0.1%	?	4.3%	1.1%	-8.1%	25.1µM*
COC(=O)[C@H]1[C@H]2C[C@@H]3c4[nH]c5cc(OC)ccc5c4CCN3C[C@H]2C[C@@H](OC(=O)c2cc(OC)c(OC)c(OC)c2)[C@@H]1OC	5.3%	-25.4%	?	16.2%[56.1 µM]	11.6µM*	-12.7%

Assay outcomes as filed in PubChem.
